High-throughput results (PubChem BioAssay)
GPR151 activ: activators of human GPR151, primary screen, cell-based, PathHunter beta-arrestin, luminescence | PathHunter beta-arrestin GPR151 cells | AID 1508602, 2020 | G-protein coupled receptor 151 (Homo sapiens), Q8TDV0 | 650,000 tested, 1% active | activation, % at 11.2 µM; in the data active means activation above about 4.9%;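 further: 0% = median of compound wells and 100% = cells with positive control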
Target sequence (Q8TDV0 whole entry, looked up): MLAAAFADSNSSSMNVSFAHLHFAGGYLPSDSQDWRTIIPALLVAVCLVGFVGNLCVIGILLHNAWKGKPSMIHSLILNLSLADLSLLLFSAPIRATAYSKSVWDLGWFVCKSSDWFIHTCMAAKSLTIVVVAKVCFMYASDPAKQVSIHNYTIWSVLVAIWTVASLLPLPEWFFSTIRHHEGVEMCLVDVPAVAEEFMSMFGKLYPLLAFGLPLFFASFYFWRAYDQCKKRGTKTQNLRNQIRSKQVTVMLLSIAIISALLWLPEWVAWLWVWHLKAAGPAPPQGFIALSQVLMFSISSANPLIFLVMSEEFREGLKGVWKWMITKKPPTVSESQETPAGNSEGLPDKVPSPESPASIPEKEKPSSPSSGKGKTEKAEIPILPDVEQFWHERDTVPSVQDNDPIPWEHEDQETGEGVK
FBW7 activator: FBW7 E3 ligase activators, primary screen, biochemical, AlphaScreen, human | normalized activity (activation), % at 26.1 µM | 650,000 tested, 0.13% active | AlphaScreen FBW7–phospho-cyclin E peptide binding, activator screen; in the data active means normalized activity above about 1.9%;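 further: purified mutant Fbw7 with reduced substrate affinity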
MITF inh: MITF inhibitors, primary screen, biochemical, AlphaScreen, human | 650,000 tested, 0.91% active | AID 1259374, 2018 | AlphaScreen MITF homodimerization, bead proximity signal | inhibition, % at 2.6 µM; in the data active means inhibition above about 50%;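 further: 0% = vehicle wells with protein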
TEAD-YAP inh: TEAD-YAP interaction inhibition, primary screen, TEAD-YAP interaction inhibitor project, luminescence, HEK-TIYL cells. TEAD-Gal4/YAP UAS-luciferase luminescence. 640,000 tested, 1.4% active. inhibition, % at 9.12 µM; in the data active means inhibition above about 32%;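 further: 0% = median of test compound wells and 100% = reference inhibitor wells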
GPR151 confirm: GPR151 activators, triplicate retest, confirmation, cell-based, PathHunter beta-arrestin, luminescence. shares compounds with GPR151 activ. GPR151 PathHunter beta-arrestin cells, 90 min; % of EA-reagent control over plate median. activation, % at 11.2 µM. 6,700 tested, under 10 active;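 active means mean percent activation across replicates above the confirmation screen cutoff of 4.91%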
GPR119 counter: GPR119 activators in beta-arrestin cells, counter-screen for GPR151 activator project, cell-based, PathHunter beta-arrestin, luminescence, triplicate | AID 1508611, 2020 | 90 min; 0 = compound-well median, 100 = enzyme-acceptor control | shares compounds with GPR151 activ | 6,700 tested, 0.3% active | activation, % at 11.2 µM;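 active means mean percent activation in the counterscreen above 29.09%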;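 further: counterscreen on off-target GPR119 to flag nonselective hits from the GPR151 activator screen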
* hit, by the source's call; / = not tested or not shown. Hits are enriched below; roughly 3.4% of the tested compounds scored in any of these assays.

SMILES	GPR151 activ	FBW7 activator	MITF inh	TEAD-YAP inh	GPR151 confirm	GPR119 counter
COC(=O)COc1ccc(S(=O)(=O)Nc2ccc(NC(C)=O)cc2)cc1C	6.2*	0.1	5.7	1.6	0.9	-10.1
COc1ccc(-c2noc(NCc3cccc(Cl)c3)n2)cc1OC	4.9*	0.6	13.9	1.1	0.7	-7.0
O=[N+]([O-])c1cccc(S(=O)(=O)NCc2ccc(F)cc2)c1	9.0*	0.0	4.1	9.8	1.4	13.6
Cc1ccc(N2CC(C(=O)Nc3ccccc3C(=O)NCCc3ccccc3)CC2=O)cc1 (centres undefined)	5.3*	0.1	9.2	-10.5	-0.9	-8.2
CC(C)C(=O)NCc1ccc2[nH]c3c(c2c1)CCCC3	-1.8	-0.1	15.9	4.2	/	/
Cc1ccc(OCC(=O)Nc2ccncc2)cc1C	4.9*	-0.1	-4.1	7.2	0.0	2.7
O=C1/C(=c2\sc3nc4ccccc4n3c2=O)c2ccccc2N1Cc1ccccc1	7.2*	0.0	-0.3	-9.5	0.5	-11.9
CC(C)NC(=O)CN1C(=O)COc2ccc(C(C)(C)C)cc21	5.8*	-0.1	1.1	-4.7	0.4	8.2
COc1cc(OC)nc(CSCC(=O)N2CCN(CC(=O)N3CCOCC3)CC2)n1	5.2*	0.2	7.7	0.6	0.0	-12.4
COCCN1C(=O)C=C(Nc2ccccc2OC)C1=O	-0.6	0.0	-2.3	0.6	/	/
CC(C)(C)N1CC(CO)OC1c1ccccc1 (centres undefined)	4.9*	0.1	11.9	2.4	-0.7	-4.7
O=C(CN(Cc1ccc(F)cc1)S(=O)(=O)c1ccccc1)Nc1cccc([N+](=O)[O-])c1	5.1*	0.0	9.3	-0.7	0.1	3.6
CC(=O)N1C(=O)/C(=C2/SC(=S)N(CCCC(=O)O)C2=O)c2ccccc21	1.5	-0.1	-4.6	-2.9	/	/
O=C(c1cnsn1)N1CCOc2ccc(C(O)CCc3ccccc3)cc2C1 (centres undefined)	5.3*	-0.1	-2.6	-8.6	0.3	0.6
CCCCNC(=O)C1C2C=CC3(CN(Cc4ccccc4Cl)C(=O)C13)O2 (centres undefined)	5.7*	0.0	-4.2	6.1	0.1	12.7
Cc1nc(SCc2cccc(Oc3ccccc3)c2)n[nH]1	7.9*	-0.1	2.3	25.8	0.1	-1.2
CC(=O)Nc1ccc(S(=O)(=O)c2ccc(NC(C)=O)c([N+](=O)[O-])c2)cc1[N+](=O)[O-]	7.5*	0.7	14.7	4.5	1.3	9.9
Nc1ccc(-c2nnn(CC(=O)Nc3ccc(C4CCCCC4)cc3)n2)cc1	8.1*	0.1	-7.3	-5.1	0.8	12.0
CCCN1C(=O)CC(C)=Nc2ccccc21	-1.3	0.0	0.5	9.1	/	/
CN(CC(=O)Nc1ccc(F)cc1)S(=O)(=O)c1cccc2cnccc12	-2.3	0.0	-2.4	21.0	/	/
CCOc1ccc(NC(=O)N2CCC(CN3CCCCCC3)CC2)cc1	-1.0	-0.2	4.9	-2.9	/	/
Cc1noc(C)c1COC(=O)c1ccccc1I	-0.2	0.0	-3.4	1.7	/	/
Cc1cc(C)c(-n2c(O)c(/C=C3\C=CC=N3)c(=O)[nH]c2=O)c(C)c1	7.3*	0.1	0.5	46.4*	1.3	6.7
COc1ccc(CNC2C3CC4CC(C3)CC2C4)c(OC)c1 (centres undefined)	5.6*	0.1	5.0	5.5	0.2	-5.6
Cc1cc(NCCOc2ccccc2)nc(N2CCN(Cc3ccc4c(c3)OCO4)CC2)n1	6.0*	-0.4	6.2	8.1	1.5	3.1
SMILES	GPR151 activ	FBW7 activator	MITF inh	TEAD-YAP inh	GPR151 confirm	GPR119 counter
Cc1c(-c2ccc(Cl)cc2)noc1C1CCN(CCc2ccccc2)CC1	8.2*	-0.1	8.7	/	2.1	-0.8
O=c1cnn(-c2ccccc2)c(-c2ccccc2)c1	6.7*	0.0	1.8	-7.2	-0.4	-2.5
Cc1ccccc1N/N=C/c1ccc([N+](=O)[O-])o1	0.0	-0.1	15.7	20.9	/	/
CC(Sc1n[nH]c(N)n1)C(=O)OC1CCCCC1 (centres undefined)	10.0*	0.2	16.4	2.3	-0.7	-3.2
CC1CCCCN1c1ncnc2c(-c3ccc([N+](=O)[O-])cc3)nsc12 (centres undefined)	1.2	-0.1	-1.4	-9.6	/	/
Cc1cc2nnc(SC(C(=O)NC(N)=O)C(C)C)n2c2ccccc12 (centres undefined)	0.0	-0.1	5.8	2.2	/	/
Cc1cc(S(=O)(=O)N2CCN(c3ccccc3O)CC2)c(C)s1	0.5	0.0	22.4	-0.1	/	/
CCC(C)NCCOCCOc1ccc(Br)cc1 (centres undefined)	1.2	-0.1	26.1	4.0	/	/
O=C(c1ccc(-c2cccc(Cl)c2Cl)o1)N1CCOCC1	7.3*	-0.1	10.1	-76.7	-0.5	-2.2
CC(=O)COC(=O)c1ccc(C)c(N2C(=O)c3ccccc3C2=O)c1	-0.4	0.0	1.4	8.5	/	/
COCCn1c(C)c(C)n2c3c(=O)n(C(C)C(=O)OC)c(=O)n(C)c3nc12 (centres undefined)	4.8	-0.2	20.4	3.2	/	/
O=C(Nc1ccc([N+](=O)[O-])cc1)/C(=C/c1ccccc1)NC(=O)c1ccccc1	7.3*	-0.1	-5.5	-2.1	0.2	11.8
O=c1c2ccccc2cnn1CCOc1ccc(Cl)cc1	4.9*	-0.2	-4.5	-40.1	0.2	-4.3
CCC1C(=O)NCCN1C(=O)CCc1nnc(-c2ccc(-c3ccccc3)cc2)o1 (centres undefined)	-1.8	-0.1	-10.4	-43.0	/	/
COc1ccc(S(=O)(=O)N2CCN(c3cccc(Cl)c3Cl)CC2)cc1OC	8.3*	-0.2	0.1	-2.5	1.3	-9.1
COc1cccc(CN2CCC(=O)N(Cc3ccc(F)cc3)CC2)c1	-0.7	-0.2	7.5	1.4	/	/
COc1cccc(C2=NN3C(C2)c2cccc(OC)c2OC3c2cccc(Cl)c2)c1 (centres undefined)	1.1	-0.1	3.9	29.5	/	/
CS(=O)(=O)Nc1ccc(C(=O)/C=C/c2ccco2)cc1	-0.8	-0.2	-3.2	2.1	/	/
O=C(CCl)N1CCCc2ccccc21	11.0*	-0.6	-5.0	17.1	-0.3	2.2
COc1cc2nc(-c3ccc(Cl)c(Cl)c3)oc(=O)c2cc1OC	0.8	0.1	-14.3	2.3	/	/
O=c1[nH]c(CSc2nnc(Nc3ccccc3F)s2)nc2ccccc12	7.2*	0.1	-19.3	-1.3	0.4	3.9
